Results on 20 compounds are retold here after PubChem BioAssay (NCI).

This is part of a sample that, as a whole, favours compounds with a hit. Of some 79,000 tested, about 15% had one in any assay. A number with no mark means an inactive call. Active and inactive are the calls of the source. No stated cut-off is given here; in the data, active means growth inhibition above about 70%; inactive means the rest.

A short description of assay [1]: NCI Yeast Anticancer Drug Screen. Data for the rad50 strain (AID 155).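 Further: 0% = growth of vehicle-only cultures of the same strain.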 The conditions noted are these: S. cerevisiae rad50 strain growth inhibition; at 50.0 µM; hits give high values. Put shortly: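 Compounds were tested on a yeast strain with an engineered DNA damage repair alteration; the reported value is growth inhibition normalised to vehicle treatment.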
Assay [2] can be described thus: NCI Yeast Anticancer Drug Screen. Data for the mec2-1 strain (AID 157). The settings on record: S. cerevisiae mec2-1 strain, at 50.0 µM, hits give high values. In short, it runs like this: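 Growth inhibition is read against vehicle-treated controls after compound exposure of the mec2-1 yeast strain, which is defective in DNA damage repair or cell cycle control.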

Assay [3] in a line: NCI Yeast Anticancer Drug Screen. Data for the sgs1 mgt1 strain (AID 161).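 Further: 0% = growth of cultures given vehicle only.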 The conditions noted are these: S. cerevisiae sgs1 mgt1 strain, at 50.0 µM, hits give high values. In short, it runs like this:
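Compounds are added to genetically altered yeast, and growth is compared with cultures given vehicle alone to give percent inhibition.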

The nature of assay [4]: NCI Yeast Anticancer Drug Screen. Data for the cln2 rad14 strain (AID 165).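 Further: 0% = growth equal to vehicle treated cultures.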 The conditions noted are these: S. cerevisiae cln2 rad14 strain, at 50.0 µM, hits give high values. In short, it runs like this: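 Growth inhibition, relative to vehicle-treated controls, is the read-out. The test organism is a yeast strain with defined genetic alterations, cln2 rad14.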
A short description of assay [5]: NCI Yeast Anticancer Drug Screen. Data for the bub3 strain (AID 167). The settings on record: S. cerevisiae bub3 mutant strain, at 50.0 µM, hits give high values. In short, it runs like this: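 Growth of a checkpoint-deficient yeast mutant is measured after compound exposure. Values represent inhibition relative to vehicle.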
Assay [6] can be described thus: NCI Yeast Anticancer Drug Screen. Data for the mlh1 rad18 strain (AID 175). The settings on record: S. cerevisiae mlh1 rad18 strain growth inhibition; at 50.0 µM; hits give high values. Put shortly: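 Cells of a genetically altered yeast strain, deficient in DNA damage repair, were treated with compound. Their growth was then compared with that of vehicle-treated cultures to give inhibition.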

As for `O=C(c1ccccc1)C1CCCCN1C(=O)c1ccccc1` (stereo not given), the growth inhibition in assay [1] is -13.8%; in assay [2] it was -8.3%; in assay [3] it was -4.6%; in assay [4], -17.3%; in assay [5], 27.9%; in assay [6] it was -21.9%.
Regarding `Cc1ncc([N+](=O)[O-])n1CCN(C)CCCCn1ccnc1[N+](=O)[O-]`, the growth inhibition was -0.3% in assay [1]; -1.2% in assay [2]; -5% in assay [3]; -3.75% in assay [4]; 7.7% in assay [5]; -57.9% in assay [6].
For the compound `CC(=O)Nc1ccc(S(=O)(=O)SC(F)(F)F)cc1`, the growth inhibition was 0.8% in assay [1]; 7.25% in assay [2]; 17.4% in assay [3]; 24.7% in assay [4]; 8.85% in assay [5]; 13.7% in assay [6].
Consider `C=CCOCn1ccc(NC(=O)c2ccccc2)nc1=O`, for which the growth inhibition in assay [1] is -58%; in assay [2] it was -57.1%; in assay [3], -37%; in assay [4] it was -3.15%; in assay [5], -8.4%; in assay [6], -22.3%.
As to `CN(C(=O)c1ccc(C(=N)N)cc1)c1ccccc1`, the growth inhibition in assay [1] was -8.3%; in assay [2], -7.3%; in assay [3], -5.1%; in assay [4], -12.8%; in assay [5] it was -0.05%; in assay [6], -8.95%.
Consider `O=C1CC(C2(O)C(=O)Nc3ccc([N+](=O)[O-])cc32)c2ccccc21` (stereo not given), for which the growth inhibition in assay [1] is -22%; in assay [2] it was -19.1%; in assay [3], -9.65%; in assay [4], -5.4%; in assay [5], 11.2%; in assay [6] it was -39.4%.
`O=C1CCSCCC(=O)Nc2ccccc2N1`: the growth inhibition in assay [1] is 3.6%; in assay [2], 0.85%; in assay [3], 16.6%; in assay [4], 20.4%; in assay [5], 17.9%; in assay [6], -65.4%.
For the compound `Cc1ccc(NC(=O)C2C3CC4OC(=O)C2C4C3)cc1` (stereo not given), the growth inhibition in assay [1] was -10.6%; in assay [2] it was -4.45%; in assay [3], 11.5%; in assay [4], 0.55%; in assay [5], 18.6%; in assay [6], -16.6%.
`[N-]=[N+]=C(C(=O)OCC#CCOC(=O)C(=[N+]=[N-])S(=O)(=O)c1ccccc1)S(=O)(=O)c1ccccc1`: the growth inhibition in assay [1] is -8.95%; in assay [2] it was -20.6%; in assay [3], 12.8%; in assay [4] it was -31.6%; in assay [5], -8.95%; in assay [6] it was -17.1%.
On to `CC(/C=N/N(C)C1=NCCCCN1)=N/N(C)C1=NCCCCN1`, for which the growth inhibition in assay [1] is 23.9%; in assay [2], 12.7%; in assay [3] it was 18.5%; in assay [4], -21.6%; in assay [5], -2.5%; in assay [6], 29.4%.
`O=c1[nH]c(C(Cl)(Cl)Cl)nc2ccc(Cl)cc12`: the growth inhibition in assay [1] was -0.3%; in assay [2], 8.6%; in assay [3], -1.95%; in assay [4], 11.8%; in assay [5], -10.1%; in assay [6], -12.1%.
For `C=C1C(=O)OC2C1C(OC(=O)/C(C)=C/C)CC(O)(CCl)C1C(O)C=C(C)C21O` (stereo not given), the growth inhibition is 33.5% in assay [1]; 14.6% in assay [2]; 21.6% in assay [3]; 20.8% in assay [4]; 10.1% in assay [5]; -51.1% in assay [6].
For `CCCc1[nH]nc(CCC(=O)N(Cc2ccccc2)Cc2ccccc2)c1CC`, the growth inhibition in assay [1] was -6.65%; in assay [2] it was -26.4%; in assay [3] it was 11.6%; in assay [4], 2.3%; in assay [5] it was -7.9%; in assay [6] it was -18.1%.
For `CCOC(=O)C(O)Cc1ccc(N)cc1` (stereo not given), the growth inhibition in assay [1] was 5.8%; in assay [2], 12.2%; in assay [3], 12.3%; in assay [4] it was 9.85%; in assay [5], 12.8%; in assay [6] it was 2.85%.
For `COC(=O)c1ccccc1NC(=O)Nc1cc(Cl)ccc1OC`, the growth inhibition in assay [1] is 85.5% (active); in assay [2] it was 91.2% (active); in assay [3] it was 90.4% (active); in assay [4], 80.8% (active); in assay [5], 88.2% (active); in assay [6], 88.9% (active).
Consider `O=C(N/N=C/c1ccccc1)c1c(-c2cccnc2)cnc2ccccc12`, for which the growth inhibition in assay [1] was -12.8%; in assay [2] it was -9.3%; in assay [3], -10.6%; in assay [4], 10.9%; in assay [5], 12.3%; in assay [6], 14.3%.
`CCOC(=O)c1cc(C=O)oc1C`: the growth inhibition in assay [1] is 6.8%; in assay [2], -4.2%; in assay [3], -8.1%; in assay [4] it was -42.6%; in assay [5], 2%; in assay [6] it was -0.75%.
Take `CCC1Cc2ccccc2OC1=O` (stereo not given): the growth inhibition is 10.9% in assay [1]; -3.6% in assay [2]; -1.95% in assay [3]; -7.7% in assay [4]; 7.9% in assay [5]; 1.55% in assay [6].
With `Nc1nc2c(nnn2-c2ccc(Cl)cc2)c(=O)[nH]1`, the growth inhibition is -4.3% in assay [1]; -4.15% in assay [2]; -5.85% in assay [3]; -25.1% in assay [4]; -0.5% in assay [5]; -6.25% in assay [6].
`CCC(c1ccc(O)cc1)c1cc2c(cc1OCCO)OCO2` (stereo not given): the growth inhibition in assay [1] was -15.7%; in assay [2], -9.25%; in assay [3], -5.7%; in assay [4], -11.2%; in assay [5], -7.9%; in assay [6], -5.3%.
